From PubChem BioAssay AID2551 (National Center for Advancing Translational Sciences (NCATS), 2010)
In all, about 310,000 compounds went through this assay and about 17,000 (5.5%) were called active. Inconclusive results (about 11%) are left out. The sample as a whole holds a higher share of actives than the screen did. Unmarked numbers belong to inactive results. Calls come from the whole dose curve; as a rule, active = well fitted inhibition curve with a large enough effect; inconclusive = small, poorly fitted or top-dose-only effect, or effect the other way; inactive = no such curve, though single readings can be large or run the other way.

target: Nuclear receptor ROR-gamma (Mus musculus) (UniProt P51450); assay: qHTS for inhibitors of ROR gamma transcriptional activity; conditions: Drosophila S2 Gal4-RORgamma UAS-luciferase reporter, 20 h; series mostly up to 53.6 µM; activity change, negative = inhibition: at the top concentration; note: nearly all actives have a fitted effect of over 60% in size
Summary of the method: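 In this cell-based reporter format, copper sulfate (700 uM final) drives Gal4–ROR gamma fusion expression from a metallothionein promoter in Drosophila Schneider cells; compounds preincubated 1 hr, reporter read after 20 hr at ambient temperature.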
% is set by controls: 0 for no effect and ±100 for the full control effect; potency is the fitted concentration of half-maximal effect.

Chain of Nuclear receptor ROR-gamma (Mus musculus) (P51450 whole entry, looked up, the tested form may be a part): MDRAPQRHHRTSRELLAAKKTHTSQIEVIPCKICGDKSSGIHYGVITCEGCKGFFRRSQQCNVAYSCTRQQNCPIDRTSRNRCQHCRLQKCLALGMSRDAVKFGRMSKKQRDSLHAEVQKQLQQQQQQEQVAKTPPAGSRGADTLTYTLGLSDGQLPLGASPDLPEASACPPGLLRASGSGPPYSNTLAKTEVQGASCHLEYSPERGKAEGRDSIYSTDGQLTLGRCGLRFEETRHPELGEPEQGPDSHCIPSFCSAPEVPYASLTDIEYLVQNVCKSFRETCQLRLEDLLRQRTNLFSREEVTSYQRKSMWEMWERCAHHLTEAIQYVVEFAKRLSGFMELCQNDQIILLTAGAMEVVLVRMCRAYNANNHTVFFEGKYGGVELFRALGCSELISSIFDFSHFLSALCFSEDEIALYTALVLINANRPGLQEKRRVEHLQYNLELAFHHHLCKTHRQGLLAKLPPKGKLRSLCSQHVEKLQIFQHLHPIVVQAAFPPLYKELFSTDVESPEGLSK

| SMILES | activity change, negative = inhibition | Potency |
| --- | --- | --- |
| Cc1cc(=O)oc2c3c(cc(OCC(=O)N[C@H](C(=O)O)c4ccccc4)c12)OC(C)(C)CC3 | 25.6% | – |
| O=C(CNC(=O)c1cccnc1)N/N=C/c1cc(Br)c(O)c(Br)c1 | -21.6% | – |
| COc1ccc(-n2nnnc2-c2nc3ccccc3s2)cc1 | – | 12.6 µM (active) |
| Cc1ccc(OCC(=O)c2cc(C)n(Cc3ccco3)c2C)c([N+](=O)[O-])n1 | -33.6% | – |
| Cc1nnc(SCC(=O)NCc2ccccc2)s1 | 30.7% | – |
| Cn1c(CNC(=O)C(C)(C)C)nc2ccccc21 | 20.1% [at 0.365 µM] | – |
| Cc1ccc(N2CCN(C(=O)c3cccs3)CC2)c(C)c1 | -16.4% | – |
| CCCCCN(C(=O)CCC(=O)OCC(=O)NCc1ccc(OC)cc1)c1c(N)n(CCCC)c(=O)[nH]c1=O | 12.4% | – |
| COc1ccc(-c2nnc3ccc(SCc4ccccc4)nn23)cc1 | 18.6% | – |
| O=C(N/N=C/c1ccccc1O)/C(=C/c1ccccc1)CCO | – | 1.12 µM (active) |
| S=C1NC(c2ccccc2)=NCN1c1ccc(Br)cc1 | – | 8.91 µM (active) |
| O=C(COC(=O)c1ccc(F)cc1)NCCCc1ccccc1 | -5.4% | – |
| O=S(=O)(Cc1cc(Cl)nc(-c2cccnc2)n1)c1ccccc1 | 23.2% | – |
| CCOCc1nnc(NC(=O)CCS(=O)(=O)Cc2ccccc2)s1 | 10.4% | – |
| N#Cc1c(-c2ccccc2)nc(SCc2ccc([N+](=O)[O-])cc2)[nH]c1=O | 1% | – |
| CNc1nc(-c2ccccc2OC)nc2ccccc12 | -40.8% | – |
| CC(C(=O)c1ccc(-c2ccccc2)cc1)[n+]1cccc(Br)c1 (configuration not stated) | 44.4% | – |
| O=C(NCc1cccs1)c1ccc(CS(=O)Cc2ccccc2Cl)o1 (configuration not stated) | 42.8% | – |
| COc1cc(/C=N/N2CCN(c3ccccc3)CC2)ccc1OC(C)=O | 22.3% | – |
| COc1ccc(-c2n[nH]c(C)c2-c2ccccc2OC)c(O)c1 | – | 8.91 µM (active) |
| O=C(N/N=C/c1ccc(O)c2ccccc12)c1cccnc1 | -14% | – |
| O=C(CNC(=O)c1ccc(-c2ccccc2)cc1)OCc1ccc(Cl)cc1 | -13.7% | – |
| O=C(Nn1cnc2ccccc2c1=O)c1ccccc1 | 12.3% | – |
| CC(C)C(=O)NC(=S)Nc1ccccc1F | – | 7.08 µM (active) |

| SMILES | activity change, negative = inhibition | Potency |
| --- | --- | --- |
| Cc1cc(C)cc(N(CC(=O)NC2CCCC2)C(=O)CCC(=O)Nc2cc(C)on2)c1 | 2.25% | – |
| Cc1ccc(N2C(=O)CN=C2Nc2nc(C)cc(C)n2)cc1 | -23.8% | – |
| Cc1cc(C)nc(S/C=C/C(=O)c2ccccc2)n1 | – | 6.31 µM (active) |
| Cc1ccc(NC(=O)CN(C)C(=O)COC(=O)C(C)(C)Oc2ccc(Cl)cc2)cc1 | 6.56% | – |
| C/C(=N\Nc1nncc2ccccc12)c1ccc(Cl)c([N+](=O)[O-])c1 | -15.3% | – |
| Cc1ccc(-n2cc(CN(C)Cc3nccn3C)c(-c3cccc(C)c3)n2)cc1 | – | 7.94 µM (active) |
| C=CCNC(=O)c1ccc2c3n(nc2c1)-c1ccc(C)cc1CO3 | – | 7.08 µM (active) |
| C=CCn1c(=O)c(C(=O)Nc2ncccc2O)c(O)c2ccccc21 | -18% | – |
| CSc1ccc(/C=N\NC(=O)COc2ccc(Cl)cc2Br)cc1 | -30.3% | – |
| C=CCNC(=O)c1ccccc1SCc1c(C)noc1C | -15.9% | – |
| Cc1onc(C(=O)Nc2ccc3c(c2)OCO3)c1[N+](=O)[O-] | 36.5% | – |
| FC(F)(F)c1cccc(N/N=C/c2ccccc2)c1 | 31.7% | – |
| Oc1ccc2ccccc2c1C=Nc1ccccc1 | -30.3% | – |
| CC1CCCCC1NC(=O)/C(C#N)=C/C=C/c1ccccc1[N+](=O)[O-] (configuration not stated) | – | 8.91 µM (active) |
| CCOC(=O)C1=C(c2ccc(OC)cc2)C(=O)c2ccccc2C1=O | – | 6.31 µM (active) |
| Cn1c(=O)n(C)c2cc(C(=O)Nc3ccc(Br)cc3)ccc21 | -36.7% | – |
| COc1ccc(OCc2cc(C(=O)N3CCCC3)no2)c2ccccc12 | -2.3% | – |
| CCCCNC(=O)CCn1c(=S)[nH]c2cc3c(cc2c1=O)OCO3 | -20.7% | – |
| Cc1ccc(C)c(OCCC(=O)OCC(=O)N2CCN(c3ccccc3)CC2)c1 | 22.2% | – |
| COc1cccc(NC(=O)N2CCCC2C(=O)NC2CCCCC2)c1 (configuration not stated) | -5.05% | – |
| CCCCNC(=O)c1ccc(-n2c(=S)[nH]c3ccccc3c2=O)cc1 | -16.4% | – |
| CC(N=Cc1nc(-c2ccccc2)oc1O)c1ccccc1 (configuration not stated) | 20.3% | – |
| O=c1cc(-c2ccc(O)c(O)c2)oc2cccc(O)c12 | – | 14.1 µM (active) |
| CCCOC(=O)Nc1sc2c(c1C(=O)OCC)CCC2 | 7.44% | – |

| SMILES | activity change, negative = inhibition | Potency |
| --- | --- | --- |
| O=C(NCCCN1CCOCC1)c1cc(-c2ccccc2F)no1 | 16.6% | – |
| CCOC(=O)c1c(NC(=O)c2ccc(N3CCOCC3)c([N+](=O)[O-])c2)sc(C)c1C | -0.447% | – |
| O=C(/C=C/c1ccco1)NC(=S)Nc1ccccc1Br | – | 11.2 µM (active) |
| CSc1c(SCc2ccccc2)cnn(Cc2ccccc2)c1=O | – | 5.62 µM (active) |
| CCN(CC)CCN(C(=O)c1ccc(S(=O)(=O)N2CCOCC2)cc1)c1nc2cc3c(cc2s1)OCCO3 | 22.5% | – |
| Fc1ccc2nc(Nc3nc4c(s3)CCCC4)sc2c1 | – | 3.16 µM (active) |
| CCOC(=O)c1c(NC(=O)/C=C/c2ccco2)sc(C)c1C | -29.3% | – |
| COc1ccc(CNC(=O)c2c[nH]c3c(OC)cc(OC)cc3c2=O)cc1 | 8.69% | – |
| O=C(Nc1cccc(C(F)(F)F)c1)c1cnccn1 | 27.2% | – |
| O=S(=O)(c1ccc(Cl)cc1)c1nc(-c2ccccc2F)oc1NCCN1CCOCC1 | 38.8% | – |
| COc1ccccc1-n1nnnc1S(=O)(=O)Cc1ccc(Cl)cc1 | – | 11.2 µM (active) |
| Cc1ccc2sc(NNC(=O)c3ccc4c(c3)OCCO4)nc2c1C | – | 7.94 µM (active) |
| Cc1nc2ccccc2c(=O)n1NC(=O)c1ccccc1 | -41% | – |
| O=C(O)/C=C\C(=O)Nc1ccc(OCc2ccccc2)cc1 | 0.167% | – |
| O=S(=O)(NCc1cccnc1)c1ccc(Br)s1 | 12.6% | – |
| O=C(CN1C(=O)S/C(=C\c2ccccc2F)C1=O)NCCCn1ccnc1 | -32.2% | – |
| CCCn1c(C(O)c2cc(OC)ccc2OC)nc2ccccc21 (configuration not stated) | – | 17.8 µM (active) |
| O=C(NCCc1ccc(Cl)cc1)C1CCCN1C(=O)NCc1ccccc1 (configuration not stated) | 0.783% | – |
| CN(CC(=O)Nc1c(Cl)cccc1Cl)C(=O)c1ccncc1 | -13.7% | – |
| CCCNC(=O)C(=O)Nc1cc2c3c(c1)CCC(=O)N3CCC2 | -25.3% | – |
| COc1ccc(Nc2ncnc3sc(C)cc23)cc1 | 2.51% | – |
| O=C(Cn1ccc2cc(S(=O)(=O)N3CCCC3)ccc21)NCc1ccccc1 | 4.66% | – |
| Cc1ccc(/C=N/NC(=O)Cn2ccc(C(F)(F)F)n2)o1 | 0.733% | – |
| CCN(Cc1ccccc1)C(=O)CN1C(=S)NC(C)(C)CC1C (configuration not stated) | – | 11.2 µM (active) |

| SMILES | activity change, negative = inhibition | Potency |
| --- | --- | --- |
| Cc1ccnc(Nc2nc3ccccc3s2)n1 | -0.115% | – |
| C[C@H](NC(=O)C1CC(=O)N(c2ccc3c(c2)OCCO3)C1)C(=O)N1CCC(C(=O)O)CC1 (some centres not stated) | -3.96% | – |
| COC(=O)c1cc(C(=O)NC(C)C2CC3CCC2C3)cc([N+](=O)[O-])c1 (configuration not stated) | -8.79% | – |
| COc1ccc2nc(NC(=O)NC3CCCCC3)sc2c1 | 5.57% | – |
| Cc1ccc(S(=O)(=O)c2nc(-c3cccs3)oc2NCc2cccnc2)cc1 | 7.35% | – |
| O=C(COc1ccc(-c2ccccc2)cc1)NN=C1CCCC1 | -25.1% | – |
| Cc1cc(SCc2c(F)cccc2Cl)nc(=O)[nH]1 | 2.04% | – |
| Clc1ccc(CN2CCCCCC2)cc1Cl | -12.3% | – |
| OCCCN1c2ccccc2Nc2nnc(-c3ccccc3)cc21 | – | 10 µM (active) |
| COc1ccc(C(=O)N[C@H](C(=O)NCc2ccccc2)C(C)C)cc1 | -13.3% | – |
| COc1ccc(N2CCN(C(=O)Cn3cnc4sc(C)c(S(=O)(=O)N5CCOCC5)c4c3=O)CC2)cc1 | 6.53% | – |
| Cc1cccn2c(=O)c3cc(C(=O)NC4CCCCC4)sc3nc12 | 12.6% | – |
| CCN(CC)c1ccc(/C=N/NC(=O)c2cnccn2)c(O)c1 | – | 1.58 µM (active) |
| Cc1cccc(N=C2NN=C(c3c[nH]c4ccccc34)CS2)c1 | – | 4.47 µM (active) |
| C=CCOc1cccc(CNn2cn[nH]c2=S)c1 | – | 10 µM (active) |
| O=C(CCn1nnc2ccccc21)OCC(=O)c1ccc([N+](=O)[O-])cc1 | -28.8% | – |
| C/C(=N\N(C)C)c1ccc(OCCOc2ccc([N+](=O)[O-])cc2)cc1 | 26% | – |
| COc1ccc(NC(=O)Cn2ncn3c(cc4ccccc43)c2=O)c(OC)c1OC | 5.63% | – |
| Cc1ccc(CC2CC(=O)N(c3cc(C)ccc3C)C2=O)cc1 (configuration not stated) | 29.6% | – |
| CC(=O)Nc1c2c(nn1-c1ccc(C)cc1C)CS(=O)C2 (configuration not stated) | -12.4% | – |
| O=C(NCc1ccc(F)cc1)C1CCN(C(=O)Nc2ccc(F)cc2)CC1 | 12.7% | – |
| Cc1noc(C)c1CCC(=O)N1CCCC(CO)(Cc2ccccc2)C1 (configuration not stated) | 26.1% | – |
| Cc1c(C)c(C)c(S(=O)(=O)N2CCC3(CC2)OCCO3)c(C)c1C | -34.3% | – |
| O=C1NCC(=O)N(Cc2ccccc2)/C1=C/c1ccccc1 | 20.5% | – |

| SMILES | activity change, negative = inhibition | Potency |
| --- | --- | --- |
| Fc1ccccc1CNC(=S)Nc1ccc(Cl)cc1 | – | 7.08 µM (active) |
| Cc1c(C(=O)NC2CCCCC2)oc2ccccc12 | 31.6% | – |
| CC(NC(=S)Nc1ccc(OC(F)F)cc1)c1ccc(F)cc1 (configuration not stated) | – | 3.16 µM (active) |
| O=C(NCCCn1ccnc1)/C(=C\c1ccccc1F)NC(=O)c1ccccc1 | -8.54% | – |
| COCCCNC(=S)N1CCN(c2nc(-c3cccc(OC)c3)cs2)CC1 | 19.9% | – |
| COCC(C)n1c(C)cc(C(=O)CSc2cc(C)c3ccccc3n2)c1C (configuration not stated) | -19.8% | – |
| O=C(c1ccccc1)N1N=C(c2ccccc2O)CC1c1ccc(Br)cc1 (configuration not stated) | 1.01% | – |
| COc1ccc(CN2CC(C(=O)NC3CCCCC3)CC2=O)cc1 (configuration not stated) | 1.66% | – |
| CCc1ccc(NC(=O)CCNS(=O)(=O)c2cccs2)cc1 | 36.2% | – |
| O=C(Nc1ccccc1N1CCN(C(=O)c2ccccc2)CC1)c1ccco1 | 18% | – |
| CCOC(=O)/C(C#N)=C/c1ccc(N2CCCCC2)cc1 | 41.1% | – |
| COc1ccc2[nH]cc(/C=C(/C#N)S(=O)(=O)c3ccccc3)c2c1 | – | 7.08 µM (active) |
| Cc1cc(-n2nc(C)cc2C)n2nc(C)c(-c3ccccc3)c2n1 | -12.8% | – |
| COc1cccc(CNC(=O)CN(C)S(=O)(=O)c2ccc3c(c2)c(=O)n(C)c(=O)n3C)c1 | -14.9% | – |
| Fc1ccc(/C=N/Nc2nc(-c3cccnc3)nc3ccccc23)cc1 | -43.6% | – |
| C#CCN(N(C)c1ncc(C(F)(F)F)cc1Cl)S(=O)(=O)c1ccc2ccccc2c1 | -20.3% | – |
| O=C(Nn1cc(C(=O)N2CCN(c3ccccc3F)CC2)c2ccccc2c1=O)c1cnccn1 | – | 14.1 µM (active) |
| CCOC(=O)CSc1nnc(CNc2nc(-c3ccccc3)cs2)n1C | 6.34% | – |
| CCOC(=O)c1cc(Sc2ccccc2N)cc(C(=O)OCC)n1 | 43.4% | – |
| CC1(C)Cc2cccc(OCC(=O)NCc3ccccc3)c2O1 | 29.7% | – |
| Cc1ccccc1NC(=S)NNC(=O)c1cccc(Br)c1 | – | 11.2 µM (active) |
